Data on one sequence can be found in article PMC7862700, “An all-to-all approach to the identification of sequence-specific readers for epigenetic DNA modifications on cytosine”.

Holding throughout (assay): DAPPL (digital affinity profiling via proximity ligation, sequencing); 10 mM Tris-HCl pH 7.5, 50 mM NaCl, 1 mM DTT, 4% glycerol, room temperature, 30 min; GST-TFs on glutathione beads, 16-mer random dsDNA library, 0.1% formaldehyde crosslink after washing; high values mean tight binding
One assay deals with T1, FLI1 (Homo sapiens, UniProt Q01543 1-452).
T1 sequence: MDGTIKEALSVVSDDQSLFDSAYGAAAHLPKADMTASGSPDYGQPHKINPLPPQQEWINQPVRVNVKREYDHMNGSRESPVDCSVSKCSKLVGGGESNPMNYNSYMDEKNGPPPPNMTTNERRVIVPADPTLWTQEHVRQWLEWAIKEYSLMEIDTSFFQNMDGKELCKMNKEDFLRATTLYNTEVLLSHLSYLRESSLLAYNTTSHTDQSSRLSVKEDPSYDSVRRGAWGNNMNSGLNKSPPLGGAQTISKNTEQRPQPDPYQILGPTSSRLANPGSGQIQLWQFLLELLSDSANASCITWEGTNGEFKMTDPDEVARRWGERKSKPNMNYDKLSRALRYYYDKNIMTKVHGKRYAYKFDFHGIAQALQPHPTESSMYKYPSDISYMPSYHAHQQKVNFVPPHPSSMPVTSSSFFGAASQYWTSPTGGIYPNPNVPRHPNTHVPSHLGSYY
Particulars: protein: recombinant; tags: N-terminal GST; dsDNA, one strand shown. The procedure, abridged:
(§1)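 Beads coated with glutathione captured GST-fused human transcription factors that had been expressed in yeast, and the factors were then given DNA barcodes and pooled with a tag-only sample. The pools were incubated with 200 nmole of a random double-stranded 16-mer DNA library in Tris/NaCl/DTT/glycerol buffer for 30 min at room temperature, washed, crosslinked with 0.1% formaldehyde and proximity-ligated with BsaI/T4 ligase at 37 °C for 1 h. PCR amplification and Illumina NextSeq500 sequencing came last. Binding signal is each hexamer's read frequency for a factor divided by its frequency for the tag-only sample.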

A further assay concerns the target T2, ELK1 (Homo sapiens, UniProt P19419 1-428).
T2 sequence: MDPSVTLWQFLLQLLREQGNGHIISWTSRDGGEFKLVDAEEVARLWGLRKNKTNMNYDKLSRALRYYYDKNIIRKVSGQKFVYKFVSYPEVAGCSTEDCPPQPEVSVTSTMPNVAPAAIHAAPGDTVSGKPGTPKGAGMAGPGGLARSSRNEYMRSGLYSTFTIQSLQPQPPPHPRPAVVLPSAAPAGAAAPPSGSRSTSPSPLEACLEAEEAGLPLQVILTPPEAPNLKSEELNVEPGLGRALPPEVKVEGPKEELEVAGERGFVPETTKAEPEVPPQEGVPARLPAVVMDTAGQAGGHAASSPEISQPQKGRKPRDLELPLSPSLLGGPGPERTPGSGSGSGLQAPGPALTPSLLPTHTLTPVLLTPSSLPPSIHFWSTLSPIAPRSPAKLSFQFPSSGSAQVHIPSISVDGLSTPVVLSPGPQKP
Particulars: protein: recombinant; tags: N-terminal GST; dsDNA, one strand shown. Summed up: as §1

The target of another assay is T3, GABPA (Homo sapiens, UniProt Q06546 1-454).
T3 sequence: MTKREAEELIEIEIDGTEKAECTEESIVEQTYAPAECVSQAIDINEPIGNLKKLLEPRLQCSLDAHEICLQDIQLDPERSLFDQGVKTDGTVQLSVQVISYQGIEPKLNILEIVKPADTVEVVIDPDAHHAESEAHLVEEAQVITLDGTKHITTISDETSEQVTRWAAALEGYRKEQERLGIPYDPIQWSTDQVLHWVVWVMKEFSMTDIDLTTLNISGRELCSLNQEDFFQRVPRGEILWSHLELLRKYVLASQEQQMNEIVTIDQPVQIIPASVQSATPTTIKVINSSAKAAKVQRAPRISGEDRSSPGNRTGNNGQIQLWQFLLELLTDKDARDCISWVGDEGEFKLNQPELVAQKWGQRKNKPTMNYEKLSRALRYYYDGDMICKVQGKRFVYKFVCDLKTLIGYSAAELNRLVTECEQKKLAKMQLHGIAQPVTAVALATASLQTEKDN
Particulars: protein: recombinant; tags: N-terminal GST; dsDNA, one strand shown. The procedure, abridged:
as §1

The target of a further assay is T4, ERG (Homo sapiens, UniProt P11308 1-479).
T4 sequence: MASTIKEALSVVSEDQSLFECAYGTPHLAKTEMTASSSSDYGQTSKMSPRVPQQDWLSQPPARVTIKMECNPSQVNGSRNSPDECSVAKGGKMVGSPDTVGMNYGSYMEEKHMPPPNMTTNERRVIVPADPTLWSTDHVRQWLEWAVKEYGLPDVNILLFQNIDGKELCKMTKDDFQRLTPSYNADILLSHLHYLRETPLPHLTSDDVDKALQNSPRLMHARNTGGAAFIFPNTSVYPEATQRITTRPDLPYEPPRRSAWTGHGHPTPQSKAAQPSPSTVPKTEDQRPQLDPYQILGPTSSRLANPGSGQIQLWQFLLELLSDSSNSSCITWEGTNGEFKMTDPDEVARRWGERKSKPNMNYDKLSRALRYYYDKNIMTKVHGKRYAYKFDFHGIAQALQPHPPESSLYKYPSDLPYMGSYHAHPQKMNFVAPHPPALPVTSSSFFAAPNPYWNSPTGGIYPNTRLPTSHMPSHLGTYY
Particulars: protein: recombinant; tags: N-terminal GST; dsDNA, one strand shown. Summed up: as §1

For another assay, the target named is T5, EHF (Homo sapiens, UniProt Q9NZC4 1-300).
T5 sequence: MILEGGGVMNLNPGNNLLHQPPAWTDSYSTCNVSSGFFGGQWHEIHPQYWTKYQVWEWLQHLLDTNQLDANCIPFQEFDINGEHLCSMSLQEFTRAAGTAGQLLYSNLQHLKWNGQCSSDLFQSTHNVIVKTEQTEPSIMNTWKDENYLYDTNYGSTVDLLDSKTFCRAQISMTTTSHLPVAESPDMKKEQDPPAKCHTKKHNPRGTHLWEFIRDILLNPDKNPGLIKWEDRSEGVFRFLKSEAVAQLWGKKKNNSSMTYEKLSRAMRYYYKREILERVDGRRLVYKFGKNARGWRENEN
Particulars: protein: recombinant; tags: N-terminal GST; dsDNA, one strand shown. Summed up:
as §1

Another assay addresses SPI1 (Homo sapiens, UniProt P17947 1-270). Particulars: protein: recombinant; tags: N-terminal GST; dsDNA, one strand shown. Summed up: as §1
The target of a further assay is SPIB (Homo sapiens, UniProt Q01892 1-262). Particulars: protein: recombinant; tags: N-terminal GST; dsDNA, one strand shown. Summed up: as §1
The next assay has as its target T6, ELK3 (Homo sapiens, UniProt P41970 1-407).
T6 sequence: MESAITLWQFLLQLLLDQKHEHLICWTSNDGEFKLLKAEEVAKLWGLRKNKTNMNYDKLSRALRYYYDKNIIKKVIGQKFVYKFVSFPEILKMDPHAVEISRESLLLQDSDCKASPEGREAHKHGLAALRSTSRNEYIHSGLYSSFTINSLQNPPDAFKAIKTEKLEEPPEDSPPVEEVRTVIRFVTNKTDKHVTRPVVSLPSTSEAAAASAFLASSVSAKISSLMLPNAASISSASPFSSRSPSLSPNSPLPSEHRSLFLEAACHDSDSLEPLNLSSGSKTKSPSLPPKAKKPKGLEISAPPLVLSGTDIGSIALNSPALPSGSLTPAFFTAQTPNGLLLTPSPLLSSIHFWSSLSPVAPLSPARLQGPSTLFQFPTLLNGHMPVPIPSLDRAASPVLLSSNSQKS
Particulars: protein: recombinant; tags: N-terminal GST; dsDNA, one strand shown. The procedure, abridged:
as §1

For a further assay, the target named is T7, FEV (Homo sapiens, UniProt Q99581 1-238).
T7 sequence: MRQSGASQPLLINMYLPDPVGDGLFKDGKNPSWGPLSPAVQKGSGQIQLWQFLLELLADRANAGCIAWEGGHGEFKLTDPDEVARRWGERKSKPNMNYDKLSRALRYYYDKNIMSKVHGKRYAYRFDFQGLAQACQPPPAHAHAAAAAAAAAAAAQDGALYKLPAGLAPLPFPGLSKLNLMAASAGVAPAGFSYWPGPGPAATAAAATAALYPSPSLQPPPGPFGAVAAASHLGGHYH
Particulars: protein: recombinant; tags: N-terminal GST; dsDNA, one strand shown. The procedure, abridged: as §1

Another assay addresses ETV5 (Homo sapiens, UniProt P41161 1-510). Particulars: protein: recombinant; tags: N-terminal GST; dsDNA, one strand shown. Summed up: as §1
A further assay concerns the target HSF1 (Homo sapiens, UniProt Q00613 1-529). Particulars: protein: recombinant; tags: N-terminal GST; chain copies: 3; dsDNA, one strand shown. Summed up:
as §1

The target of a further assay is ELF4 (Homo sapiens, UniProt Q99607 1-663). Particulars: protein: recombinant; tags: N-terminal GST; dsDNA, one strand shown. Summed up: as §1
The target in the next assay is T8, ELK4 (Homo sapiens, UniProt P28324-2 1-405).
T8 sequence: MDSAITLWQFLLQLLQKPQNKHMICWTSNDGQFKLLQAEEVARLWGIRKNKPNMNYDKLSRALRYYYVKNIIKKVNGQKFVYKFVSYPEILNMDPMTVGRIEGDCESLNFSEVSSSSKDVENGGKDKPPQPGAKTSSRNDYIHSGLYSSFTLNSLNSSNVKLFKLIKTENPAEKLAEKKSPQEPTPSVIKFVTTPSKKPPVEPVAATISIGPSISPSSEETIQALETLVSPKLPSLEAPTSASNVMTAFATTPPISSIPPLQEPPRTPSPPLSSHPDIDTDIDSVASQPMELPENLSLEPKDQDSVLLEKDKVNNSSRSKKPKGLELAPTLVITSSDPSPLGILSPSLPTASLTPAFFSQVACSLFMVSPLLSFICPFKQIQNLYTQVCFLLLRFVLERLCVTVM
Particulars: protein: recombinant; tags: N-terminal GST; dsDNA, one strand shown. Summed up: as §1

The target in the next assay is T9, ETV2 (Homo sapiens, UniProt O00321 1-342).
T9 sequence: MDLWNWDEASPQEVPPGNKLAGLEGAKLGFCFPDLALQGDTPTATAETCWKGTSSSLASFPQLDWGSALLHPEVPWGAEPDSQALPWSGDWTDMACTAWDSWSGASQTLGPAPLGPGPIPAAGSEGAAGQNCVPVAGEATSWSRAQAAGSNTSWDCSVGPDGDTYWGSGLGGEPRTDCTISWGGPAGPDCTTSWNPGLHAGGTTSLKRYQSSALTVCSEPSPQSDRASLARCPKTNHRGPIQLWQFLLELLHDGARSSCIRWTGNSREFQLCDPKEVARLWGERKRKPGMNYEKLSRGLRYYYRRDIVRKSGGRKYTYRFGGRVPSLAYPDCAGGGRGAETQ
Particulars: protein: recombinant; tags: N-terminal GST; dsDNA, one strand shown. The procedure, abridged:
as §1

A further assay concerns the target T10, ELF3 (Homo sapiens, UniProt P78545 1-371).
T10 sequence: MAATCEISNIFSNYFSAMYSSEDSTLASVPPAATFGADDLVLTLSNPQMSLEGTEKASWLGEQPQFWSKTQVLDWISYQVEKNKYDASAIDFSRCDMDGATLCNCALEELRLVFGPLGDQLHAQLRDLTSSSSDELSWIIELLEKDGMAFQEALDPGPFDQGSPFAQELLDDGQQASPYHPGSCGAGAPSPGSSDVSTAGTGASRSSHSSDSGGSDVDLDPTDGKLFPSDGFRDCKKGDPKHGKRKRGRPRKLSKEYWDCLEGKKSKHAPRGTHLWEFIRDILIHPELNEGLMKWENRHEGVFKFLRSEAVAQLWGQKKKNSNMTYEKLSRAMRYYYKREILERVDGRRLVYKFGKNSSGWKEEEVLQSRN
Particulars: protein: recombinant; tags: N-terminal GST; dsDNA, one strand shown. Summed up:
as §1

In a further assay the target is CRX (Homo sapiens, UniProt O43186 1-299). Particulars: protein: recombinant; tags: N-terminal GST; dsDNA, one strand shown. The procedure, abridged: as §1
In another assay the target is ETV1 (Homo sapiens, UniProt P50549 1-477). Particulars: protein: recombinant; tags: N-terminal GST; dsDNA, one strand shown. Summed up:
as §1

Sequence of ETV1 (P50549 whole entry): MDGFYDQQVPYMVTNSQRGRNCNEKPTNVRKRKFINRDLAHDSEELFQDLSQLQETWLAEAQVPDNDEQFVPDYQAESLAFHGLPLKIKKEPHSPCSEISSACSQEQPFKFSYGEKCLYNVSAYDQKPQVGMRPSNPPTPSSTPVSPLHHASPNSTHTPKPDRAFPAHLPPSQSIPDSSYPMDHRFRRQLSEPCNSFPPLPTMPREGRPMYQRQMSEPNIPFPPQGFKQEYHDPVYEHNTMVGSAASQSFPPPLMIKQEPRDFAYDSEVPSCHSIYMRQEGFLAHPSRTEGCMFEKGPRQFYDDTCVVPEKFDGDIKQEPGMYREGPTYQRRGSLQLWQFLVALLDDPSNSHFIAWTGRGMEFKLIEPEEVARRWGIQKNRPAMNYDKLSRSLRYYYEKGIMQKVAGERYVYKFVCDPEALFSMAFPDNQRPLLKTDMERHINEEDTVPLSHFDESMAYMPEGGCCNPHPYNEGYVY
Sequence of SPIB (Q01892 whole entry): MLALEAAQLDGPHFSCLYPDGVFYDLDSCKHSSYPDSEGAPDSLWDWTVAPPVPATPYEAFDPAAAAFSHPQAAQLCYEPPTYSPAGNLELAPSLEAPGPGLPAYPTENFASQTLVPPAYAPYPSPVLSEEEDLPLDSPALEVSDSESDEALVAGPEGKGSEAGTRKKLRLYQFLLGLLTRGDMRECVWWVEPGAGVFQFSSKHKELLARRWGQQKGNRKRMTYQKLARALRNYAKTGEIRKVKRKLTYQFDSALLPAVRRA
Sequence of CRX (O43186 whole entry): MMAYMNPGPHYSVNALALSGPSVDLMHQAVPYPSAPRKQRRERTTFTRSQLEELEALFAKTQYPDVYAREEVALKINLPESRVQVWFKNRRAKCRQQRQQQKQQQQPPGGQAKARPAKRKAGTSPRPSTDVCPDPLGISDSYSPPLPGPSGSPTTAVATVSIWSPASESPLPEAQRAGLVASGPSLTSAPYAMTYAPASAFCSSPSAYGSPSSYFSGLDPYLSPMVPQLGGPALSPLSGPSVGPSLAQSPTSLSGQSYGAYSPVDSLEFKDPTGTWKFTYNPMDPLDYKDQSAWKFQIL
Sequence of ELF4 (Q99607 whole entry): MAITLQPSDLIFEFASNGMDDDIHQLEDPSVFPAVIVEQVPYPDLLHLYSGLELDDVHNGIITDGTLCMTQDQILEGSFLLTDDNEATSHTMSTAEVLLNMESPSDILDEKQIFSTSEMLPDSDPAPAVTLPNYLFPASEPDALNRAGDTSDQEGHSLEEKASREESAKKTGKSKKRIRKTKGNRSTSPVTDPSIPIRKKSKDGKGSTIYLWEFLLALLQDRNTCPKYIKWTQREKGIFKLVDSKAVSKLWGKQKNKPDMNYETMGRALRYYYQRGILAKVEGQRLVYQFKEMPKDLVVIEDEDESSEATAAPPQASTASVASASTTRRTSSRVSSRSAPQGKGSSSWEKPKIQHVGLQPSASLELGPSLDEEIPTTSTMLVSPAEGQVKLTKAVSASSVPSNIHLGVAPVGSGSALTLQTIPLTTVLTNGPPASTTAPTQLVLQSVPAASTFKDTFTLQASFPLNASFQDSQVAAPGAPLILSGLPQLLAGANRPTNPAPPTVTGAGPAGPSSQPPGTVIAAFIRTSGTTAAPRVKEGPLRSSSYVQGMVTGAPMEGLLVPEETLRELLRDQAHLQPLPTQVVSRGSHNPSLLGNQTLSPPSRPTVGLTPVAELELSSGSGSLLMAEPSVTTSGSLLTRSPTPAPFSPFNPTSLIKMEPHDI
Sequence of ETV5 (P41161 whole entry): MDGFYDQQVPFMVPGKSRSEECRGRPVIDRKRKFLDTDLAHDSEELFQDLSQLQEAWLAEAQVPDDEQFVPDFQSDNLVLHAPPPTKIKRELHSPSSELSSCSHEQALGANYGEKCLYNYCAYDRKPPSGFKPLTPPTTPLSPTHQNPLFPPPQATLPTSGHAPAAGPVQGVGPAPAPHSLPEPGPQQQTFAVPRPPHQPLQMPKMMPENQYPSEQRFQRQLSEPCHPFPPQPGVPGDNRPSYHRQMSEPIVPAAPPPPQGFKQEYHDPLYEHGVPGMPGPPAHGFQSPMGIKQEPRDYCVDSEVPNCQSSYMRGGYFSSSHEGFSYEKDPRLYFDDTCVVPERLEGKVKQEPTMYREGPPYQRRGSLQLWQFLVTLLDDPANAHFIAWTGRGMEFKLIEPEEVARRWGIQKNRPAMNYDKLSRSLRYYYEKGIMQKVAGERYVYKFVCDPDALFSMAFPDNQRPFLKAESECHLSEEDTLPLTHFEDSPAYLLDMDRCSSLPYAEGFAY
Sequence of HSF1 (Q00613 whole entry): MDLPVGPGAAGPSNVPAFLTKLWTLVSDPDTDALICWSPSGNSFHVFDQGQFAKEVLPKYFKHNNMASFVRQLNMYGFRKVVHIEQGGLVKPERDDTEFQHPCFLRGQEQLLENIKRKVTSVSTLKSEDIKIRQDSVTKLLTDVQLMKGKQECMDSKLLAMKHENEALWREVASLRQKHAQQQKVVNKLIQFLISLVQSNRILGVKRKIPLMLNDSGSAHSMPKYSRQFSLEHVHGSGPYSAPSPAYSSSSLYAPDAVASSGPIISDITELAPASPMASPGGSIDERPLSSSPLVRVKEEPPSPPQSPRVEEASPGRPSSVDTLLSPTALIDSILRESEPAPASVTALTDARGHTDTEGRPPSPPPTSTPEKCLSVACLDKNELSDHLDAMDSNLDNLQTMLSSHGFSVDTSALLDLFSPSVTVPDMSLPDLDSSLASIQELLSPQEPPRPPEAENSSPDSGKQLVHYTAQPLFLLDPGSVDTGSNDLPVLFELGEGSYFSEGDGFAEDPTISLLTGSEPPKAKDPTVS

With TTTAGG, the binding signal was 1.05 fold enrichment (6-mer frequency, TF over GST control) in the assay with FLI1; 1.12 fold enrichment (6-mer frequency, TF over GST control) in the assay with ELK1; 1.11 fold enrichment (6-mer frequency, TF over GST control) with GABPA; 1.08 fold enrichment (6-mer frequency, TF over GST control) with ERG; 1.06 fold enrichment (6-mer frequency, TF over GST control) with EHF; 1.08 fold enrichment (6-mer frequency, TF over GST control) with SPI1. The binding signal in the assay with SPIB is 1.15 fold enrichment (6-mer frequency, TF over GST control); with ELK3 it was 1.07 fold enrichment (6-mer frequency, TF over GST control); with FEV, 1.09 fold enrichment (6-mer frequency, TF over GST control); in the assay with ETV5, 1.06 fold enrichment (6-mer frequency, TF over GST control); with HSF1, 1.25 fold enrichment (6-mer frequency, TF over GST control); in the assay with ELF4, 1.05 fold enrichment (6-mer frequency, TF over GST control). Also, the binding signal with ELK4 was 1.11 fold enrichment (6-mer frequency, TF over GST control); with ETV2, 1.09 fold enrichment (6-mer frequency, TF over GST control); with ELF3, 1.09 fold enrichment (6-mer frequency, TF over GST control); with CRX, 1.5 fold enrichment (6-mer frequency, TF over GST control); in the assay with ETV1, 1.13 fold enrichment (6-mer frequency, TF over GST control).
